Only some compounds are listed: those with a hit (about 5.2% of all), similar ones and a draw of the others.
mIDH1 inhibitor = qHTS for Inhibitors of mutant isocitrate dehydrogenase 1 (IDH1): qHTS; IDH1-R132H enzyme, NADPH consumption, diaphorase/resazurin fluorescence; AID 602179, 2012; hit rate 0.093% among 390,000; Potency, µM (series often up to 76.6 µM), for inactives: top-dose activity change, negative = inhibition, hits mostly inhibitors; also: nearly all actives have a fitted effect of over 65% in size
Target sequence (O75874 whole entry R132H, stated change not applied): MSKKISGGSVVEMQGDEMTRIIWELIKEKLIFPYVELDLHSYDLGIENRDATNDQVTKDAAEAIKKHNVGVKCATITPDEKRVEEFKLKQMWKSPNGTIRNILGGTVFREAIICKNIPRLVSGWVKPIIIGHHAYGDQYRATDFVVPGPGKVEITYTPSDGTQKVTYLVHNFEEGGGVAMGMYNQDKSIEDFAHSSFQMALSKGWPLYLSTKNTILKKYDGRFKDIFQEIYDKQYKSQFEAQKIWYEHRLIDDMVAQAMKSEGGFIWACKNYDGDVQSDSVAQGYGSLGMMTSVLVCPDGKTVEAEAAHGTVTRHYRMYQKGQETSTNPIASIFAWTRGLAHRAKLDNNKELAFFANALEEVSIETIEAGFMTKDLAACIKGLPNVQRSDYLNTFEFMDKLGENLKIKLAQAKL
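IDH1-R132H (0.5 ug/mL) preincubated 30 min with compound, then NADPH (0.016 mM) and alpha-KG (2 mM) added; 80 min at RT, pH 7.5. Remaining NADPH coupled via diaphorase/resazurin to fluorescence (540/590 nm); concentration-response curves normalized to no-enzyme control.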
TrxR1 substrate = qHTS Assay for Substrates of Mammalian Selenoprotein Thioredoxin Reductase 1 (TrxR1): qHTS; Potency, µM (top dose mostly 114 µM), for inactives: at the top dose activity change, negative = substrate turnover; purified TrxR1 substrate turnover, NADPH consumption readout; hit rate 0.01% among 390,000; also: nearly all actives have a fitted effect of over 50% in size
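Rat TrxR1, dispensed at 90 nM, was prereduced with 400 uM NADPH (final) for 5 min at ~22 deg C, then incubated with compound 15 min before 400 uM selenite. A first-read NADPH fluorescence drop versus no-compound background flagged substrates.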
TrxR1 inh = qHTS Assay for Inhibitors of Mammalian Selenoprotein Thioredoxin Reductase 1 (TrxR1): qHTS | recombinant rTrxR1, NADPH fluorescence consumption, selenite substrate | Potency, µM (top dose mostly 114 µM), without a hit: top-dose activity change, negative = inhibition, actives largely listed as inhibitors | hit rate 1% among 390,000 | AID 588453, 2011; also: nearly all actives have a fitted effect of over 65% in size
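Rat TrxR1 (90 nM in the dispensed reagent) was pre-reduced with 400 uM NADPH for 5 min at room temperature, then incubated with compound for 15 min. After 400 uM selenite was added, NADPH fluorescence (Ex 340/Em 450 nm) was followed for 8 min.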
VDR inh = Inhibitors of the vitamin D receptor (VDR): qHTS. Vitamin D3 receptor (Homo sapiens), P11473. Potency, µM, inactives show max response, negative = inhibition, hits mostly inhibitors. VDR-SRC2-3 peptide fluorescence polarization, 2 h. hit rate 0.93% among 400,000
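Measured by FP: displacement of SRC2-3 coactivator peptide from VDR by library compounds, following a two-hour ambient incubation.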
Sfp PPTase inh = qHTS Assay for Inhibitors of Bacillus subtilis Sfp phosphopantetheinyl transferase (PPTase); 4'-phosphopantetheinyl transferase ffp (Bacillus subtilis), Q9F4F7; hit rate 3.5% among 310,000; Biochemical Sfp PPTase activity, qHTS; Potency, µM, for the others: largest response in the series, negative = inhibition, actives largely listed as inhibitors; AID 1490, 2009;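 also: the enzyme is Sfp with the accession as filed and its product quenches rhodamine fluorescence; 0% = enzyme reaction without inhibitor and -100% = no enzyme wells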
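Fluorescence-quenching assay with 15 nM Sfp, 5 uM rhodamine-CoA and 12.5 uM BHQ-2-labelled ybbR peptide in pH 7.6 Hepes/MgCl2 buffer. Enzyme was pre-incubated with compound for 15 min at room temperature. Rate was taken from the 30-min fluorescence change (525/598 nm).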
PLK1 PBD block = qHTS for Inhibitors of PLK1-PDB (polo-like kinase 1 - polo-box domain): Primary Screen | Plk1 PBD binding of FITC phosphopeptide, fluorescence polarization | Potency, µM, inactives show max response, negative = inhibition, actives largely listed as inhibitors | hit rate 2.8% among 360,000 | AID 720504, 2013; also: series mostly up to about 57 µM; nearly all actives have a fitted effect of over 65% in size
* marks the source's active call; other numbers are inactive results; [ ] = dose if it differs, or a comment. Calls follow the shape of the dose curve; as a rule, active = well fitted curve in the direction sought with a large enough effect; inconclusive = small, poorly fitted or top-dose-only effect, or another doubt; inactive = no such curve, though single readings can be large; an effect the other way counts as inactive or inconclusive. Unless noted, % is scaled to controls: 0 for no effect and ±100 for the full control effect; potency is read from the fitted curve at half-maximal effect.

`CCOC(=O)CCC(=O)NCc1ccc2c(c1)cc(C)n2C` gave mIDH1 inhibitor 9%, TrxR1 substrate 1%, TrxR1 inh 4%, VDR inh 12%, Sfp PPTase inh 79µM* and PLK1 PBD block -5%.
For CCOc1ccc(Nc2oc(/C=C/c3ccc(OC)c(OC)c3)nc2C#N)cc1 the results were mIDH1 inhibitor 6%, TrxR1 substrate -1%, TrxR1 inh 3% and VDR inh -9%.
Screening C#CCCCO/N=C1/[C@H]2O[C@@H]2[C@@H](O)[C@H]2[C@H]1CCn1c(=O)n(-c3ccccc3)c(=O)n12 returned Sfp PPTase inh 9%.
Screening CCOc1ccc(NC(=O)CN(C)C(=O)c2ccc3c(c2)S(=O)(=O)N=C2CCCCCN23)cc1OCC returned mIDH1 inhibitor -9%, TrxR1 substrate -6%, TrxR1 inh -4%, VDR inh -3% and PLK1 PBD block 4%.
COc1cc(/C=C/c2ccc3c(Br)cc(Br)c(O)c3n2)ccc1O was read as mIDH1 inhibitor 2%, TrxR1 substrate -4%, TrxR1 inh -2%, VDR inh inconclusive, Sfp PPTase inh -11% and PLK1 PBD block 24µM*.
For CC(C)(C)c1ccc(C(=O)Nc2ccc(C=C(C#N)C#N)cc2)cc1 the results were mIDH1 inhibitor 5%, TrxR1 substrate -7%, TrxR1 inh 3.2µM*, VDR inh inconclusive, Sfp PPTase inh -12% and PLK1 PBD block -6%.
`O=C(COc1cc2oc(=O)cc(-c3ccccc3)c2cc1Cl)NC(Cc1c[nH]c2ccc(O)cc12)C(=O)O` (configuration not stated) gave mIDH1 inhibitor 4%, TrxR1 substrate 1%, TrxR1 inh 1%, VDR inh -23%, Sfp PPTase inh -11% and PLK1 PBD block -6%.
`COc1ccc(NC(=O)c2ccc(COc3ccccc3OC)o2)cc1OC` gave mIDH1 inhibitor 1%, TrxR1 substrate -6%, TrxR1 inh 7%, VDR inh -16%, Sfp PPTase inh inconclusive and PLK1 PBD block 30µM*.
Screening O=C(/C=C/c1ccc(O)c(O)c1)O[C@H](Cc1ccc(O)c(O)c1)C(=O)O returned Sfp PPTase inh 50µM*.
`CCOc1ccccc1NC(=O)C(NCCN(C)C)c1ccccc1` (configuration not stated) gave mIDH1 inhibitor 3%, TrxR1 substrate 6%, TrxR1 inh 17%, VDR inh 11%, Sfp PPTase inh 79µM* and PLK1 PBD block 0%.
CCCCCn1c(SCCc2ccccc2)nc2c1c(=O)[nH]c(=O)n2C was read as mIDH1 inhibitor 5%, TrxR1 substrate 10%[57.1 µM], TrxR1 inh 13%[57.1 µM], VDR inh 7%, Sfp PPTase inh 8% and PLK1 PBD block -9%.
For CCOC(=O)c1c(NC2OC(=O)c3c2ccc(OC)c3OC)sc(C(=O)OC(C)(C)C)c1C (configuration not stated) the results were mIDH1 inhibitor -3%, TrxR1 substrate 8%[57.1 µM], TrxR1 inh -2%[57.1 µM], VDR inh inconclusive, Sfp PPTase inh 12% and PLK1 PBD block 24µM*.
Screening COc1ccc(C(=O)/C=C2\C(=O)Nc3ccc(Br)cc32)cc1 returned mIDH1 inhibitor -3%, TrxR1 substrate 4%[11.4 µM], TrxR1 inh -2%[11.4 µM], VDR inh inconclusive and PLK1 PBD block inconclusive.
For CCOC(=O)c1cc(-c2ccccc2)sc1NC(=O)C(C)C the results were mIDH1 inhibitor 0%, TrxR1 substrate 2%, TrxR1 inh 6%, VDR inh inconclusive, Sfp PPTase inh -2% and PLK1 PBD block 30µM*.

Assay outcomes as filed in PubChem BioAssay.
